Assay results reported in the supplement of paper PMC12645437, “Orthogonal IMiD-Degron Pairs Induce Selective Protein Degradation in Cells” (ACS Chemical Biology, 2025).
The full ranking holds about 8,300 sequences; the median of “log2 fold change of degron read counts, EGFP-low vs EGFP+ sorted cells (limma voom), compound-induced degradation” is about -1.1, and the highest 2% start at about 3.2. The full list was thinned out, with the highest values kept by preference.

T1: CRBN, Q96SW2
T1 chain: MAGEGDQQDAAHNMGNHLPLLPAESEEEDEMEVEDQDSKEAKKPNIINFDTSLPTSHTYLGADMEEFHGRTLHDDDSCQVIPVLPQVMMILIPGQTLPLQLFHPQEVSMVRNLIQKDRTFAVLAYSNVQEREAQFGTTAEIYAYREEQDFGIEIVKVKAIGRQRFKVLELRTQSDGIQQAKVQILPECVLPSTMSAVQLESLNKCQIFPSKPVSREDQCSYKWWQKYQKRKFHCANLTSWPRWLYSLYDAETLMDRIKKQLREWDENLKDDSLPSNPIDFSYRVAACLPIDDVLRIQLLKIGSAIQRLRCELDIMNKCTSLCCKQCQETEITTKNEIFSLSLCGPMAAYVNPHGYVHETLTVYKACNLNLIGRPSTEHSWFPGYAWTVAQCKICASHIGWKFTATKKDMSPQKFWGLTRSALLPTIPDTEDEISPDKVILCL


Molecular target: T1, CRBN, Q96SW2
Test: log2 fold change of degron read counts, EGFP-low vs EGFP+ sorted cells (limma voom), compound-induced degradation; higher = more compound-induced degradation of the degron-EGFP fusion; degrons are variants of IKZF1/3 zinc finger 2; compound dose not given here
Details: Jurkat, 18 h
[1] = compound: compound 19 (5-tert-butyl-thalidomide)
[2] = compound: compound 22 (5-morpholino-thalidomide)
[3] = compound: compound 33 (diphenyl IMiD analogue)
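Further: pooled lentiviral library of zinc finger degron-EGFP fusions in mCherry-positive Jurkat cells, FACS-sorted after compound exposure, with degron abundance counted by next-generation sequencing.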

Sequence | log2 fold change of degron read counts [1] | log2 fold change of degron read counts [2] | log2 fold change of degron read counts [3] | log2 fold change of degron read counts (compound: thalidomide)
LVCPICGFRCTQKGNLLRHIKL [46L_47V_49P_50I_52G_53F_54R_55C_67L_, Q9UKT9] | 1.86 | 3.01 | 1.42 | 3.2
LLCPICGFRCTQKGNLLRHIKL [46L_47L_49P_50I_52G_53F_54R_55C_67L_, Q9UKT9] | 0.662 | -0.346 | 0.856 | 2.44
LQCPICGFICTQKGNLLRHIKL [46L_47Q_49P_50I_52G_53F_54I_55C_67L_, Q9UKT9] | -0.0184 | 2.22 | 2.06 | 3.45
LRCPICGFRCTQKGNLLRHIKL [46L_47R_49P_50I_52G_53F_54R_55C_67L_, Q9UKT9] | -0.000253 | -0.254 | 0.655 | 1.06
LMCPICGFRCTQKGNLLRHIKL [46L_47M_49P_50I_52G_53F_54R_55C_67L_, Q9UKT9] | 0.588 | 1.13 | 2.13 | 2
LYCPICGFRCTQKGNLLRHIKL [46L_47Y_49P_50I_52G_53F_54R_55C_67L_, Q9UKT9] | 3.08 | 3.4 | 1.5 | 1.15
LQCPICGFRCTQKGNLLRHIKL [46L_47Q_49P_50I_52G_53F_54R_55C_67L_, Q9UKT9] | 0.322 | 1.54 | 0.782 | 3.35
LECPICGFRCTQKGNLLRHIKL [46L_47E_49P_50I_52G_53F_54R_55C_67L_, Q9UKT9] | 1.29 | 0.491 | 2.73 | 3.62
LSCPICGFICTQKGNLLRHIKL [46L_47S_49P_50I_52G_53F_54I_55C_67L_, Q9UKT9] | 1.06 | 1.05 | 1.47 | 0.848
LTCPICGFICTQKGNLLRHIKL [46L_47T_49P_50I_52G_53F_54I_55C_67L_, Q9UKT9] | -0.0311 | 0.718 | 1.67 | 1.78
LDCPICGFRCTQKGNLLRHIKL [46L_47D_49P_50I_52G_53F_54R_55C_67L_, Q9UKT9] | 2 | 0.931 | 1.11 | 2.55
LTCPICGFRCTQKGNLLRHIKL [46L_47T_49P_50I_52G_53F_54R_55C_67L_, Q9UKT9] | 1.45 | 2.61 | 1.91 | 2.92
FLCPQCGATFTQKGNLLRHIKL [46F_47L_49P_50Q_52G_53A_54T_55F_67L_, Q9UKT9] | -3.01 | -2.75 | -0.206 | -0.949
FLCEICGHMFTQKGNLLRHIKL [46F_47L_49E_50I_52G_53H_54M_55F_67L_, Q9UKT9] | -2.82 | -2.78 | -2.56 | -2.3
FGCPICGRGFTQKGNLLRHIKL [46F_47G_49P_50I_52G_53R_54G_55F_67L_, Q9UKT9] | 2.07 | -0.191 | 0.245 | -0.872
FTCPQCGATFTQKGNLLRHIKL [46F_47T_49P_50Q_52G_53A_54T_55F_67L_, Q9UKT9] | -2 | -0.214 | 1.22 | 0.676
FTCNQCGAIFTQKGNLLRHIKL [46F_47T_49N_50Q_52G_53A_54I_55F_67L_, Q9UKT9] | -2.47 | -2.59 | -1.37 | -1.93
FVCPQCGAEFTQKGNLLRHIKL [46F_47V_49P_50Q_52G_53A_54E_55F_67L_, Q9UKT9] | -2.41 | -1.67 | -0.946 | -0.352

Sequence | log2 fold change of degron read counts [1] | log2 fold change of degron read counts [2] | log2 fold change of degron read counts [3] | log2 fold change of degron read counts (compound: thalidomide)
FECEICGRDFTQKGNLLRHIKL [46F_47E_49E_50I_52G_53R_54D_55F_67L_, Q9UKT9] | -3.1 | -3.32 | -2.34 | -2.82
LGCEICGFNCTQKGNLLRHIKL [46L_47G_49E_50I_52G_53F_54N_55C_67L_, Q9UKT9] | -0.546 | -1.21 | -1.47 | -1.13
FVCEICGRKFTQKGNLLRHIKL [46F_47V_49E_50I_52G_53R_54K_55F_67L_, Q9UKT9] | -1.83 | -1.33 | -1.16 | 1.3
LLCEICGFICTQKGNLLRHIKL [46L_47L_49E_50I_52G_53F_54I_55C_67L_, Q9UKT9] | -0.407 | -0.959 | 0.146 | 1.04
FHCPICGRQFTQKGNLLRHIKL [46F_47H_49P_50I_52G_53R_54Q_55F_67L_, Q9UKT9] | 0.0895 | 0.838 | 1.45 | 0.286
LMCPICGFECTQKGNLLRHIKL [46L_47M_49P_50I_52G_53F_54E_55C_67L_, Q9UKT9] | -0.925 | 0.39 | 2.43 | 1.39
LVCPICGFECTQKGNLLRHIKL [46L_47V_49P_50I_52G_53F_54E_55C_67L_, Q9UKT9] | 0.125 | 2.29 | 1.28 | 2.99
LRCPICGFPCTQKGNLLRHIKL [46L_47R_49P_50I_52G_53F_54P_55C_67L_, Q9UKT9] | 2.94 | 3.54 | 3.02 | 3.44
LACPICGFRCTQKGNLLRHIKL [46L_47A_49P_50I_52G_53F_54R_55C_67L_, Q9UKT9] | 3.37 | 2.7 | 1.18 | 2.12
LKCPICGFRCTQKGNLLRHIKL [46L_47K_49P_50I_52G_53F_54R_55C_67L_, Q9UKT9] | -1.28 | -2.03 | -2.25 | -0.57
LNCPICGFRCTQKGNLLRHIKL [46L_47N_49P_50I_52G_53F_54R_55C_67L_, Q9UKT9] | 1.52 | 0.801 | 0.131 | 1.04
LCCPICGFPCTQKGNLLRHIKL [46L_47C_49P_50I_52G_53F_54P_55C_67L_, Q9UKT9] | 0.812 | 1.08 | 1.35 | 1.76
LICPICGFPCTQKGNLLRHIKL [46L_47I_49P_50I_52G_53F_54P_55C_67L_, Q9UKT9] | 0.112 | 1.65 | 0.899 | 1.78
LHCPICGFRCTQKGNLLRHIKL [46L_47H_49P_50I_52G_53F_54R_55C_67L_, Q9UKT9] | 2.28 | 2.4 | 1.58 | 1.74
LQCPICGFECTQKGNLLRHIKL [46L_47Q_49P_50I_52G_53F_54E_55C_67L_, Q9UKT9] | 1.35 | 1.29 | 2.04 | 3.44
LFCPICGFRCTQKGNLLRHIKL [46L_47F_49P_50I_52G_53F_54R_55C_67L_, Q9UKT9] | 3.24 | 3.2 | 1.81 | 1.69
LSCPICGFRCTQKGNLLRHIKL [46L_47S_49P_50I_52G_53F_54R_55C_67L_, Q9UKT9] | 2.79 | 2.57 | 1.22 | 2.27
